Assay results taken from ChEMBL document CHEMBL4513146, “CO-ADD screening of Karazin Kharkiv National University (Ukraine) compounds”.
Entries with a potency or affinity are not part of this list.

How the values were obtained:
Klebsiella pneumoniae = settings: Concentration 32 ug.mL-1;; ASSAY_TEST Inhibition of Bacterial Growth; detection method Absorption (OD600); MEDIA CAMHB; plate type 384well; NBS; CORNING #3640; time 18 hr
Candida albicans = settings: Concentration 32 ug.mL-1; ASSAY_TEST Inhibition of Fungal Growth; detection method Absorption (OD530)
Cryptococcus neoformans = settings: Concentration 32 ug.mL-1; ASSAY_TEST Inhibition of Fungal Growth; detection method Resazurin; Absorption (OD600-OD570); plate type 384well; NBS; CORNING #3640

| Structure (SMILES) | Inhibition (Klebsiella pneumoniae) | Inhibition (Candida albicans) | Inhibition (Cryptococcus neoformans) |
| --- | --- | --- | --- |
| COc1ccc(OC)c(NC(=O)Cn2nc3c(SCc4ccc(Cl)cc4)nccn3c2=O)c1 | 1.59% | 23.62% | -18.91% |
| COc1ccc(NC(=O)Cn2nc3c(N4CCOCC4)nccn3c2=O)cc1Cl | -0.16% | 2.64% | -7.27% |
| O=S(=O)(c1cccn2cnnc12)N(Cc1ccccc1F)c1ccc(F)c(F)c1 | 13.33% | 5.39% | -3.16% |
| Cc1cc(C)cc(Oc2nccn3c(=O)n(CC(=O)Nc4ccc(Cl)cc4F)nc23)c1 | 14.33% | 0.59% | -7.4% |
| O=C(CSc1nnc2c(=O)n(-c3ccccc3)ccn12)N1CCN(c2ccc(F)cc2)CC1 | 13.33% | -0.45% | -26.48% |
| CCOC(=O)c1cccc(NC(=O)Cn2nc3c(Oc4cccc(C)c4C)nccn3c2=O)c1 | -1.37% | -0.11% | -1.74% |
| COc1ccc(-c2cc3c4nnc(SCC(=O)Nc5ccccc5C(F)(F)F)n4ccn3n2)cc1 | 8.66% | 3.79% | -13.07% |
| COC(=O)c1sccc1NC(=O)Cn1nc2c(Oc3ccccc3)nc3ccccc3n2c1=O | 10.72% | 1.3% | -16.14% |
| Cc1ccc(C)c(-c2cc3c4nnc(SCC(=O)Nc5cccc(Br)c5)n4ccn3n2)c1 | -2.64% | 49.44% | -19.95% |
| Cc1cc2nn(CC(=O)NCc3ccco3)c(=O)n2c(Nc2ccc(C)c(F)c2)n1 | 7.94% | 7.51% | -7.03% |
| Cc1ccccc1N1CCN(c2nccn3c(=O)n(CC(=O)NCc4ccc(Cl)cc4)nc23)CC1 | 7.17% | 45.71% | -4.38% |
| CCc1nnc2ccc(S(=O)(=O)N(Cc3ccc(OC)cc3)c3cccc(F)c3)cn12 | 4.14% | 4.82% | -8.59% |
| Cc1cc(C)c(NC(=O)Cn2nc3ccc(SC4CCCCC4)nn3c2=O)c(C)c1 | 7.83% | 19.78% | -14.71% |
| CCCCN(C)C(=O)CSc1nnc2c(=O)n(Cc3ccc(F)cc3)ccn12 | 14.76% | -0.35% | -33.57% |
| CC(C)NC(=O)CSc1nnc2c(=O)n(-c3ccccc3)ccn12 | 11.98% | 2.07% | -5.87% |
| COc1cc(OC)c(NC(=O)Cn2nc3ccc(SC4CCCCC4)nn3c2=O)cc1Cl | 10.6% | 29.07% | -6.25% |
| CCOc1ccc(-n2ccn3c(SCC(=O)Nc4cc(F)ccc4F)nnc3c2=O)cc1 | 6.4% | 2.5% | -1.21% |
| CC(C)CCn1c(=O)c2ccc(C(=O)NC3CCCCC3)cc2n2c(=O)n(CC#N)nc12 | 4.36% | 4.75% | -17.66% |
| COc1ccccc1-n1ccn2c(SCC(=O)c3ccc(C)cc3C)nnc2c1=O | 6.45% | 3.89% | -10.37% |
| COc1cccc(Oc2nccn3c(=O)n(CC(=O)NCc4ccc(SC)cc4)nc23)c1 | 15.38% | 2.58% | -5.89% |
| Cc1ccccc1Oc1nccn2c(=O)n(CC(=O)Nc3ccc(C#N)cc3)nc12 | 13.8% | -1.85% | -9.67% |
| Cc1cc(C)cc(Oc2nccn3c(=O)n(CC(=O)Nc4cccc(Cl)c4)nc23)c1 | 0.09% | 0.52% | -3.38% |
| O=C(Cn1nc2c3c4c(sc3ncn2c1=O)CCCC4)N1CCc2ccccc2C1 | 9.79% | 4.18% | -11.61% |
| COc1ccc(Cn2nc3ccc(-c4ccccc4)nn3c2=O)cc1F | 8.32% | 1.33% | -0.36% |
| CCOC(=O)c1ccc(NC(=O)Cn2nc3ccc(Sc4cccc(F)c4)nn3c2=O)cc1 | 10.14% | 3.42% | -9.72% |
| CCOc1ccc(NC(=O)Cn2nc3c(Sc4ccccc4)nccn3c2=O)cc1 | 8.21% | 7.49% | -21.93% |
| O=C(Cn1nc2c(SCc3ccccc3)nccn2c1=O)NC1CCCCC1 | 7.95% | 4.49% | -7.22% |
| Cc1ccc(-c2cc3c4nn(CC(=O)Nc5ccc6c(c5)OCCO6)c(=O)n4ccn3n2)cc1C | 12.57% | 1.55% | -15.09% |
| CCOc1ccccc1NC(=O)Cn1nc2c(N3CCN(c4ccccc4)CC3)nccn2c1=O | 5.33% | 7.24% | -7.83% |
| Cc1cccc(Oc2nc3ccccc3n3c(=O)n(CC(=O)Nc4cccc(C#N)c4)nc23)c1C | 4.26% | 5.6% | -21.56% |
